The supplement of paper PMC11732987, “Enantioselective OTUD7B fragment discovery through chemoproteomics screening and high-throughput optimisation” (Communications Chemistry, 2025)

Legend:
Test in all cases: log2 ratio of Biotin-Ahx-Ub-VS probe labelling (fragment/DMSO); higher = less target engagement (more negative = stronger competition), active = hit call of the paper (q ≤ 0.05, log2 ratio ≤ -1)
Settings in all cases: compound concentration: 200 uM; treatment time: 3 h
USP42 = biological target: T1, USP42 (UniProt Q9H9J4)
T1 sequence (whole entry): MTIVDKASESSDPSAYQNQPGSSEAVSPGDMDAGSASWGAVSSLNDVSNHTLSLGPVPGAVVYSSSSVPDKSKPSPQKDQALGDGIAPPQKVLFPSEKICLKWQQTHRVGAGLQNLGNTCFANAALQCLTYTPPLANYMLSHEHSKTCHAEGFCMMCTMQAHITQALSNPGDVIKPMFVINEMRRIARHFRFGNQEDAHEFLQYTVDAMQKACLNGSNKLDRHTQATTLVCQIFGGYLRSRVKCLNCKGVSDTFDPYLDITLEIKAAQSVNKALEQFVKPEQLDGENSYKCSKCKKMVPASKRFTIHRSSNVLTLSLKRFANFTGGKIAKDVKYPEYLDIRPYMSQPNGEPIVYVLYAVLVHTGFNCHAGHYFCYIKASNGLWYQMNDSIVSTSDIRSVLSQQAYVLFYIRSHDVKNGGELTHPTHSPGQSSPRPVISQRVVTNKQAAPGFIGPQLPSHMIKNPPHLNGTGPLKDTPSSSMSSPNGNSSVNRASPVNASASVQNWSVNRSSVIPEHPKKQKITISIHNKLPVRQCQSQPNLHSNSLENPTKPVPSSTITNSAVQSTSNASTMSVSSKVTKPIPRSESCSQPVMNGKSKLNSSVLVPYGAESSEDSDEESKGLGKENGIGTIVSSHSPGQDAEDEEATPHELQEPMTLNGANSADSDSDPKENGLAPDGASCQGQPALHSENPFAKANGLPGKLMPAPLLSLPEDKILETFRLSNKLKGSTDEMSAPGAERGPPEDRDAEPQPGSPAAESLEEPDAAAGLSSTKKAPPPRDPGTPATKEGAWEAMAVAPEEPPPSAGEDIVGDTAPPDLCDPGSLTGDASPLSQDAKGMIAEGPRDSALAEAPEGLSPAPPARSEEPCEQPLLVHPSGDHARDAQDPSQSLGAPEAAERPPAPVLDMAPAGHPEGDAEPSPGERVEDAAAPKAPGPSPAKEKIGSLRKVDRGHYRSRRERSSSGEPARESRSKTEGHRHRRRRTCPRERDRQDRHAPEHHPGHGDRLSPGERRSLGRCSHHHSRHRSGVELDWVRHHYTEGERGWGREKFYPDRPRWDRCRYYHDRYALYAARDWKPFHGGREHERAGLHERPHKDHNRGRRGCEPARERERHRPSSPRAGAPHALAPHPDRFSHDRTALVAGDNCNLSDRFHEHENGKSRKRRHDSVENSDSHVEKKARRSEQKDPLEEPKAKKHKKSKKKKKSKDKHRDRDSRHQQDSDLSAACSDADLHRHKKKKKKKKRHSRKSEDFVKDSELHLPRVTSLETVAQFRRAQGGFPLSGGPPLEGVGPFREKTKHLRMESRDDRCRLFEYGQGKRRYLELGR
How it was run: (§1)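 Triplicate samples of HEK293T lysate, 495 µg each, received fragment at 200 µM or vehicle for 3 h, followed by Biotin-Ahx-Ub-VS (0.5 µM final) for 1 h. After NeutrAvidin enrichment of labelled DUBs and LysC/trypsin digestion, peptides were run by diaPASEF LC-MS/MS. The values are average log2 fragment/vehicle ratios from global-median-normalised Spectronaut label-free quantities, tested by unpaired t-test on proteins having ≥2 unique peptides.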

USP46 = USP46 (UniProt P62068)
Chain of USP46 (P62068 whole entry): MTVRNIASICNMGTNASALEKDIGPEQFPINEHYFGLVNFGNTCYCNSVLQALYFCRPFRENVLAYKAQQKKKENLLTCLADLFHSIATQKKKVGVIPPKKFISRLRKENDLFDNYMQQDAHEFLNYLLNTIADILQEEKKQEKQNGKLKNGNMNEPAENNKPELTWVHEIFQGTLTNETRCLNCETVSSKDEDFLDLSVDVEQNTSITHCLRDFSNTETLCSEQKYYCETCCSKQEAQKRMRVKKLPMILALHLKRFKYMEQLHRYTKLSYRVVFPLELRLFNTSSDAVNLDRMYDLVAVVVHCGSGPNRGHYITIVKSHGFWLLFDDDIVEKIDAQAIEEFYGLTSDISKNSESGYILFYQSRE
How it was run: as §1

USP47 = biological target: T2, USP47 (UniProt Q96K76)
T2 sequence (whole entry): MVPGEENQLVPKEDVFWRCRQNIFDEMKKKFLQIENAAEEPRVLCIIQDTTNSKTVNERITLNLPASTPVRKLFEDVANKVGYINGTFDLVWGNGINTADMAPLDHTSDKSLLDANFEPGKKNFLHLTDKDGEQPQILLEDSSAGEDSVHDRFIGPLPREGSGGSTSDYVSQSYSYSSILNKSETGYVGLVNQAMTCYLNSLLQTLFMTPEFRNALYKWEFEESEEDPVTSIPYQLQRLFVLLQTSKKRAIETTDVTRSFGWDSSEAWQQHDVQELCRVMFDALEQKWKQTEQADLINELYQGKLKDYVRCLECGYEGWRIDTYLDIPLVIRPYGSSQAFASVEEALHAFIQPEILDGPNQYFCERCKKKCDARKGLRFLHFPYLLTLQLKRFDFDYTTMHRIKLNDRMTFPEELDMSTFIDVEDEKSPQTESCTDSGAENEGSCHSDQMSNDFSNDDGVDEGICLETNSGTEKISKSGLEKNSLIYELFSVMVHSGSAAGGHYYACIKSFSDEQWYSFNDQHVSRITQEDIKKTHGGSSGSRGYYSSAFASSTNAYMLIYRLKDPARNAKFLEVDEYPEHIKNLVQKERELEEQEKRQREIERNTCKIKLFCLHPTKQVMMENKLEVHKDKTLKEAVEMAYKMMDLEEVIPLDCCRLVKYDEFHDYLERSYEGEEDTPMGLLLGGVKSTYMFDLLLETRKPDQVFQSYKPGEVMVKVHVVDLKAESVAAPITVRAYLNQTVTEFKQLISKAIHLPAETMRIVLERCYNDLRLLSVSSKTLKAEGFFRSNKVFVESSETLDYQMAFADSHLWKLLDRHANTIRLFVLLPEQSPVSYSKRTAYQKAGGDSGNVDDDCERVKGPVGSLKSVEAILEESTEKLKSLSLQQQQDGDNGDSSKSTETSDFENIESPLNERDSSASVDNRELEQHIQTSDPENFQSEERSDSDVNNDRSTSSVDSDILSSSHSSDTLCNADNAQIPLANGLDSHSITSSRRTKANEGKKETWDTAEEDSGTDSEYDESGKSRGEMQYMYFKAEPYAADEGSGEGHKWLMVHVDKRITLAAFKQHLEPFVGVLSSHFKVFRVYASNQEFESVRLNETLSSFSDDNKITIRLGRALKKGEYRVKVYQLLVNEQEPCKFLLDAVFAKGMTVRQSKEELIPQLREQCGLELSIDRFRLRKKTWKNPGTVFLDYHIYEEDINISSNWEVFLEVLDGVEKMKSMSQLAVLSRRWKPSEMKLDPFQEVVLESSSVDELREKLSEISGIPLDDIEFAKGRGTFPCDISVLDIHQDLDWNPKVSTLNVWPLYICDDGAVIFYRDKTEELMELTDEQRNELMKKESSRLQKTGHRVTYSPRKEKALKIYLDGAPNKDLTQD
How it was run: as §1

USP48 = biological target: T3, USP48 (UniProt Q86UV5)
T3 sequence (whole entry): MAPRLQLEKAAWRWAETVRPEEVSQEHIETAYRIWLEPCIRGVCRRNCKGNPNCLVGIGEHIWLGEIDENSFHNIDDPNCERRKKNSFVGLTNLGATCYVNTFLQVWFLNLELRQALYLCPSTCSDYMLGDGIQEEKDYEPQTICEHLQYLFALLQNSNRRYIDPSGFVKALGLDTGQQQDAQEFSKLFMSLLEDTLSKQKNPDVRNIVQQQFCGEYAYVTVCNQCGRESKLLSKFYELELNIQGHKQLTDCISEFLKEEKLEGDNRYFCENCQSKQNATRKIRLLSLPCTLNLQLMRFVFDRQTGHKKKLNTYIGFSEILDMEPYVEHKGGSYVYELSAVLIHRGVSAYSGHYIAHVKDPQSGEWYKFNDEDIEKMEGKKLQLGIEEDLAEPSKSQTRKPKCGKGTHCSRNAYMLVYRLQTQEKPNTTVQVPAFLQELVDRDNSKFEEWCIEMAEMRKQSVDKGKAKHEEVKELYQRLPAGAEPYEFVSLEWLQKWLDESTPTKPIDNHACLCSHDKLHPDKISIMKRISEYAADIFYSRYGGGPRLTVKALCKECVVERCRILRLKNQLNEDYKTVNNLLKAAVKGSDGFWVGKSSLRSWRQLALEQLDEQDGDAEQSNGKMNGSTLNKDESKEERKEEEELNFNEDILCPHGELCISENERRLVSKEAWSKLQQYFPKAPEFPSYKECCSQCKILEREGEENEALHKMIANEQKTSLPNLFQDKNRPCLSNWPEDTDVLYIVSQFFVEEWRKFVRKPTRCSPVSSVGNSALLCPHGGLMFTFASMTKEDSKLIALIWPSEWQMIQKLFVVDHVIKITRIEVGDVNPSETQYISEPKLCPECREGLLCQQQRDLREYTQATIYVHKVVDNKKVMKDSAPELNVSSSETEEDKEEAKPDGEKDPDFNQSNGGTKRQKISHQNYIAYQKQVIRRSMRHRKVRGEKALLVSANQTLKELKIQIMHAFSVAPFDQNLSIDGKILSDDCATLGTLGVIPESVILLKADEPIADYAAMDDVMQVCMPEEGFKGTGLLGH
How it was run: as §1

USP5 = biological target: T4, USP5 (UniProt P45974)
T4 sequence (whole entry): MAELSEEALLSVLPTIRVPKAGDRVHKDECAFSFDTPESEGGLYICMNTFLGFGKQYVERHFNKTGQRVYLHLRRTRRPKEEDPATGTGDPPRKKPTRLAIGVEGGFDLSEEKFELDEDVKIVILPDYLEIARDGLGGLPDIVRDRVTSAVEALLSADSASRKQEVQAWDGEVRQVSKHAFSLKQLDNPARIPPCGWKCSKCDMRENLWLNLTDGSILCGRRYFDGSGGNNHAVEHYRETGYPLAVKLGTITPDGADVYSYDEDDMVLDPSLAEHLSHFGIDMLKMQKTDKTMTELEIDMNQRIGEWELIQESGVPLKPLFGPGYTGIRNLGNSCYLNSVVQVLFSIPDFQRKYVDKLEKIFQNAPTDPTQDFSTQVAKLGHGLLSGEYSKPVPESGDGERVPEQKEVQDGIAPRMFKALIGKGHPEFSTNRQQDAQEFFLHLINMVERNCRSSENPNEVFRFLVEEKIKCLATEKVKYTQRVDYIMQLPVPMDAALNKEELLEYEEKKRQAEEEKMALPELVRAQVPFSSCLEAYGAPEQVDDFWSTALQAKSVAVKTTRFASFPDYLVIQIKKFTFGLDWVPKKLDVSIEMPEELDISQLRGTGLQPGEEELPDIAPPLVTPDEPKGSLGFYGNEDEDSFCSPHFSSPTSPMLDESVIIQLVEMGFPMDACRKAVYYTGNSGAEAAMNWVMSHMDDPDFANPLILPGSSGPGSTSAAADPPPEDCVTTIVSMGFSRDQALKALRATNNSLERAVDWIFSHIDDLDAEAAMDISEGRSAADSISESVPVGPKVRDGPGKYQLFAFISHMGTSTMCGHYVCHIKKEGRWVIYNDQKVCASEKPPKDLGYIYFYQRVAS
How it was run: as §1

USP54 = USP54 (UniProt Q70EL1)
How it was run: as §1

USP7 = USP7 (UniProt Q93009)
Chain of USP7 (Q93009 whole entry, looked up): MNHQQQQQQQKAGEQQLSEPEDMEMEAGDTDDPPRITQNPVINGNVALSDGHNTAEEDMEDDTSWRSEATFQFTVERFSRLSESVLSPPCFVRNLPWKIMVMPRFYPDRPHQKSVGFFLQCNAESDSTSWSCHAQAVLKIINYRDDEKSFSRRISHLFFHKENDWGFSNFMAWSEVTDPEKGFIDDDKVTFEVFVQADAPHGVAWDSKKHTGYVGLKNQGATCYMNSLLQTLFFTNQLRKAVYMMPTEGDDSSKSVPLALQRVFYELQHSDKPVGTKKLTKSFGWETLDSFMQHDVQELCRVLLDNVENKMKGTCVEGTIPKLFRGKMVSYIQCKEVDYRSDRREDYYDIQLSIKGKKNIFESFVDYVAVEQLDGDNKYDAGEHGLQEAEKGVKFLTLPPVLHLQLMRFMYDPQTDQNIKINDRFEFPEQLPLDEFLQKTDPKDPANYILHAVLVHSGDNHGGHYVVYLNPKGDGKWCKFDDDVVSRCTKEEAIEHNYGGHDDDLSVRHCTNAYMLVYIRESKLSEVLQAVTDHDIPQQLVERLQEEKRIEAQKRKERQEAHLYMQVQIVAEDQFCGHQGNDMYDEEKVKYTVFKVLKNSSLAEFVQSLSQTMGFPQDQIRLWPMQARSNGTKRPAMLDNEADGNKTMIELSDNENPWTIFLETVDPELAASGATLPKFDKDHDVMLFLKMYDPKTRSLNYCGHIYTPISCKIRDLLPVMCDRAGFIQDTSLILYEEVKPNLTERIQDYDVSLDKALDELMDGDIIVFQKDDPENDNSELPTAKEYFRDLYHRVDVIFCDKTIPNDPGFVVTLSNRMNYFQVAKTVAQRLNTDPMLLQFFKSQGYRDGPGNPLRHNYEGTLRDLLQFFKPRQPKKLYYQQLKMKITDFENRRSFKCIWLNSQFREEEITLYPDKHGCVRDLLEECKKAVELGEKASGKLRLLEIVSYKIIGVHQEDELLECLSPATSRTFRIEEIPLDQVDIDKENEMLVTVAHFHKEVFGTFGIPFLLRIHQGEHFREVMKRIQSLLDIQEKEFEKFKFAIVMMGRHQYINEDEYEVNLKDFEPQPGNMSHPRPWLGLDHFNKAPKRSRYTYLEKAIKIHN
How it was run: as §1

USP8 = biological target: T5, USP8 (UniProt P40818)
T5 sequence (whole entry): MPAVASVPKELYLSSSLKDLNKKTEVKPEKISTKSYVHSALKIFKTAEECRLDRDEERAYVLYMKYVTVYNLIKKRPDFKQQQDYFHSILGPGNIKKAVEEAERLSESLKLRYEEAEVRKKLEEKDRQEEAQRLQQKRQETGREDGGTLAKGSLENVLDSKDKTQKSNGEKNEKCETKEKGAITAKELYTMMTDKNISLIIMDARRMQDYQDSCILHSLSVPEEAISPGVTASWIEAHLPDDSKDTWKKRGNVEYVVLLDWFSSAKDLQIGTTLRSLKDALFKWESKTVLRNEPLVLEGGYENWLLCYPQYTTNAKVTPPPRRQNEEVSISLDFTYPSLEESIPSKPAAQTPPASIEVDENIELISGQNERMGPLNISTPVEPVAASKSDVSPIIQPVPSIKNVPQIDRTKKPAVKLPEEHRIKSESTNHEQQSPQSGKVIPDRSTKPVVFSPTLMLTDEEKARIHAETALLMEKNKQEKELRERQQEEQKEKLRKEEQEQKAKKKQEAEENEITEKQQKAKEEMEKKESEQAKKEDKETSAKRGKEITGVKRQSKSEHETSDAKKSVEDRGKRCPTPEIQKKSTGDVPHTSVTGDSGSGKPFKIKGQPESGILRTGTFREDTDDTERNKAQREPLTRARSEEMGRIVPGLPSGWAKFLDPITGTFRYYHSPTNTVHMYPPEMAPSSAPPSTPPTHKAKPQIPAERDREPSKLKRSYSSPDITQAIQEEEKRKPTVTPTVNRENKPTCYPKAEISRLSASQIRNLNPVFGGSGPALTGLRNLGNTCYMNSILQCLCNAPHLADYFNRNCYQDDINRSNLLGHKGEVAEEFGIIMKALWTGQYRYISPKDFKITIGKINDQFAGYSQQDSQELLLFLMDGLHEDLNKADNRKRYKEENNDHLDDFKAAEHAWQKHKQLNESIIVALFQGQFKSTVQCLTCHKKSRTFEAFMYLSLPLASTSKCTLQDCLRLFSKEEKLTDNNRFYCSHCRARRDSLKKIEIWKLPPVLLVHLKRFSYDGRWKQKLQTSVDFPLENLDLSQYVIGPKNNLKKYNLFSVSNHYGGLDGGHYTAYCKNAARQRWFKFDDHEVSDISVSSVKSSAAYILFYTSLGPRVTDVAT
How it was run: as §1

USP9X = USP9X (UniProt Q93008)
Chain of USP9X (Q93008 whole entry): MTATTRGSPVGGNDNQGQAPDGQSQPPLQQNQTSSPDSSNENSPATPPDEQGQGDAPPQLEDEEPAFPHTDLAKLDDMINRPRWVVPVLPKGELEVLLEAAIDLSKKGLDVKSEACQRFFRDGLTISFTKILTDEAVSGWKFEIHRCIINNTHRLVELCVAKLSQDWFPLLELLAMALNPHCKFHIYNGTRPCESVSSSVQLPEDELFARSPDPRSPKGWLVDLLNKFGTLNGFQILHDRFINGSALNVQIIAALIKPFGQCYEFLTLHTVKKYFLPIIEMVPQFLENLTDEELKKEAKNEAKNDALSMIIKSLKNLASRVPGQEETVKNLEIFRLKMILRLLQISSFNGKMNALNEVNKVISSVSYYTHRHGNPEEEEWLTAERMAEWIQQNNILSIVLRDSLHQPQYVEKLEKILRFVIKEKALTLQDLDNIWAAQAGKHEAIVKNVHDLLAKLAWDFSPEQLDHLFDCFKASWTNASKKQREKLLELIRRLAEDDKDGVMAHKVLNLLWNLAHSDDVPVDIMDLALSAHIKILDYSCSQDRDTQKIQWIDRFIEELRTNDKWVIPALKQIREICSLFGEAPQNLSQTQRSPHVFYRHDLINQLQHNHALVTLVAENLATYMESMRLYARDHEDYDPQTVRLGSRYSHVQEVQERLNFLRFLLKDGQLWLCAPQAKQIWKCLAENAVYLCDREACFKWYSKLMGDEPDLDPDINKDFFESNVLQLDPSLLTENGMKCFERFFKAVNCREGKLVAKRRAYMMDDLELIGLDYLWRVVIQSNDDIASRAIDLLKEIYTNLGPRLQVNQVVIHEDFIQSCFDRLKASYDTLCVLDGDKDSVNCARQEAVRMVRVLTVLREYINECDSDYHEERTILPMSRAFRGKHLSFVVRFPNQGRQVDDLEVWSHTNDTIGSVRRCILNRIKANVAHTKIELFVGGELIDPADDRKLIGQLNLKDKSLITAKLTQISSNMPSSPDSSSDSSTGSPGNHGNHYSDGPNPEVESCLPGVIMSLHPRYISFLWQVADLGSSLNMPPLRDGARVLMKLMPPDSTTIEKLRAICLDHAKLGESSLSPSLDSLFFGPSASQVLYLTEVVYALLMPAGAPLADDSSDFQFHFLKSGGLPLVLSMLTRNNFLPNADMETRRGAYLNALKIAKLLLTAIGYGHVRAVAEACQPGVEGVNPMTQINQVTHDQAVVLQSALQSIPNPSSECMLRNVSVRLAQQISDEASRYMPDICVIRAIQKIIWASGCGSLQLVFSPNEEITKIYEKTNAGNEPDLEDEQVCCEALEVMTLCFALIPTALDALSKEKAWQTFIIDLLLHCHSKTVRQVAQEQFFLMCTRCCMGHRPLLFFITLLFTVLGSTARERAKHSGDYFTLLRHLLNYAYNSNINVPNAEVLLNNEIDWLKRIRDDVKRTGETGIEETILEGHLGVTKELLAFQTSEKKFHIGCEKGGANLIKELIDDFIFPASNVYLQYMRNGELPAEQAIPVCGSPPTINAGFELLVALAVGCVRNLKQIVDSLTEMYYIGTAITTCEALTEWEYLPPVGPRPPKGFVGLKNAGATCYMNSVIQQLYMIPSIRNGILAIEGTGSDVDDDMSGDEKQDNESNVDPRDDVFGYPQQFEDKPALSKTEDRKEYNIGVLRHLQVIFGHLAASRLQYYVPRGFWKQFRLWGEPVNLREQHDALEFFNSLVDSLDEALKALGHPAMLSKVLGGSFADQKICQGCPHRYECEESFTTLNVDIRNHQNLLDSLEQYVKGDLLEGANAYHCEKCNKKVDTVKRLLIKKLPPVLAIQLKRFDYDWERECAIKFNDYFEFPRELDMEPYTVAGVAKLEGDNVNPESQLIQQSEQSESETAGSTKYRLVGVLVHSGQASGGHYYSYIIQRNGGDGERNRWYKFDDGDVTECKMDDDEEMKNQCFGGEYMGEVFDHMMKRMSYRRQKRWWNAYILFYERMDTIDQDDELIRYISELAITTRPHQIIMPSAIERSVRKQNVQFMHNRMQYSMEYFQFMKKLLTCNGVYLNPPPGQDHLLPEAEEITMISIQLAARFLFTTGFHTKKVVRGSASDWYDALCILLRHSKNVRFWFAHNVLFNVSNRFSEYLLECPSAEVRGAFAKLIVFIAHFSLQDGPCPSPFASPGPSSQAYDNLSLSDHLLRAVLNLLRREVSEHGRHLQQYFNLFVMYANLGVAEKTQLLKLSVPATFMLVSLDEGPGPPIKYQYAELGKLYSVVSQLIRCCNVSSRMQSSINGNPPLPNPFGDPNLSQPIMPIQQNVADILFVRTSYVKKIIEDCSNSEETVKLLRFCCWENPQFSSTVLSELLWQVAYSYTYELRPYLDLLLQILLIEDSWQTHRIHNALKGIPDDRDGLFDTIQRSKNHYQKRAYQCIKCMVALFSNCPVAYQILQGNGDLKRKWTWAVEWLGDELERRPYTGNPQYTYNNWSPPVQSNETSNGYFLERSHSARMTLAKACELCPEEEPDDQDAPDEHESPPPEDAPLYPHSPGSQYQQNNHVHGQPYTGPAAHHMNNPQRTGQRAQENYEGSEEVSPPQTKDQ
How it was run: as §1

UniProt O00487 = biological target: UniProt O00487
Chain of UniProt O00487 (O00487 whole entry): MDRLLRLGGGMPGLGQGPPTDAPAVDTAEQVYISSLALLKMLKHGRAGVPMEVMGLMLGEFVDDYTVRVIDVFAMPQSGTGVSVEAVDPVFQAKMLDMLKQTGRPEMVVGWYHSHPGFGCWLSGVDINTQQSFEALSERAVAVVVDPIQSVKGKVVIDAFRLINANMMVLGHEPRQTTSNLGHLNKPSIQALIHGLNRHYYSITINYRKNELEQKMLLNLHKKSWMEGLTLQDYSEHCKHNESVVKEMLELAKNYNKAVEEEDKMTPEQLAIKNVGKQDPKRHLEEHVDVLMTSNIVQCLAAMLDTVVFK
How it was run: as §1

Measured: log2 ratio of Biotin-Ahx-Ub-VS probe labelling

Cc1cccnc1NC(=O)C1CCN(C(=O)CCl)CC1.Cl
inactive: USP42 -0.427 | USP46 -0.0664 | USP47 -0.337 | USP48 -0.172 | USP5 -0.0361 | USP54 0.628 | USP7 -0.121 | USP8 -0.221 | USP9X -0.327 | UniProt O00487 0.014
